# A selection: hits, their analogues and other compounds. The true share with any hit is near 2.8%.
# KDM5B inh = KDM5B demethylase inhibition | Q9UGL1 | KDM5B demethylase, FDH-coupled NADH fluorescence (FDH is formaldehyde dehydrogenase) | Potency, µM (top dose mostly 57.7 µM), most hits filed as inhibitors | 220,000 compounds, 2.6% hits | AID 1347165; also: potency is read from the fitted curve at half-maximal effect; 0% is about no effect; nearly all actives have a fitted effect of over 70% in size
# Target sequence (Q9UGL1 whole entry, looked up): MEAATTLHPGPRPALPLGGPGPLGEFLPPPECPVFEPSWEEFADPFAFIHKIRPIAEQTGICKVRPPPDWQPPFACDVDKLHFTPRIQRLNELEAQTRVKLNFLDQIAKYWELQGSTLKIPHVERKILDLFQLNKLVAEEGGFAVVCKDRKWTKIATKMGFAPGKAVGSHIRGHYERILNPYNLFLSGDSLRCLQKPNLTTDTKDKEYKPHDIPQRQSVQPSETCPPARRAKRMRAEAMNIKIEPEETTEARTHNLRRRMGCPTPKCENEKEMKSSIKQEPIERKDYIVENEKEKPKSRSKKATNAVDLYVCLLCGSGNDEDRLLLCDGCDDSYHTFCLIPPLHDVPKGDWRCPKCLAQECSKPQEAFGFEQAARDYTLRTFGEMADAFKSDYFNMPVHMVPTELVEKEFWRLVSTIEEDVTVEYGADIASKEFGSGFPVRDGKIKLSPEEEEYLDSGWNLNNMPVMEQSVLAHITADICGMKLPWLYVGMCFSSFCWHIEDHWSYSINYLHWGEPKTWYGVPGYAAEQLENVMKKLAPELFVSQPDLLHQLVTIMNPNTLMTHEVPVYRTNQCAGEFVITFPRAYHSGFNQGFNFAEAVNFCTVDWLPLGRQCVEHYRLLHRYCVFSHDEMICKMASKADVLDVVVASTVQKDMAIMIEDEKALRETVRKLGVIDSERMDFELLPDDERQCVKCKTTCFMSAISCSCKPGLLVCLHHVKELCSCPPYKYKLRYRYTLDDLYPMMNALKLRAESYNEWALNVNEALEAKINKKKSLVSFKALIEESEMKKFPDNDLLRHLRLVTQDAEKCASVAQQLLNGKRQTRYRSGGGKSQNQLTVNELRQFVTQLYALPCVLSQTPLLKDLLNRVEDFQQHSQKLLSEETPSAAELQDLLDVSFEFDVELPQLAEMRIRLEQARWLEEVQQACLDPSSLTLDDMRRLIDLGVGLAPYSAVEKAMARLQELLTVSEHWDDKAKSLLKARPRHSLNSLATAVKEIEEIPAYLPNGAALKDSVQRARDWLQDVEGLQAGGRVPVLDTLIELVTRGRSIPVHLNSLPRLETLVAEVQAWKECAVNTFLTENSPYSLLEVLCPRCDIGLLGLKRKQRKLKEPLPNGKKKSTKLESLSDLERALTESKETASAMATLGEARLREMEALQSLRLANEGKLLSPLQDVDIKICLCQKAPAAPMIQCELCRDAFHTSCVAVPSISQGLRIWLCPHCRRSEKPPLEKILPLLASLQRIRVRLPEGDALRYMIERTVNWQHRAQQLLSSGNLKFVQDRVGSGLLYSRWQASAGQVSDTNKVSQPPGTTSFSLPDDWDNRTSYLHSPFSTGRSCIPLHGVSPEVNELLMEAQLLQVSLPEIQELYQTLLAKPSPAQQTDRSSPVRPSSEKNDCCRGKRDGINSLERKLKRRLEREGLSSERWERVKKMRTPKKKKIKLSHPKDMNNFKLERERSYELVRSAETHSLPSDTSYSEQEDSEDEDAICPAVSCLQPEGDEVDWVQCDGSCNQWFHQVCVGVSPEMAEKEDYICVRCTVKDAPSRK
#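 Compound dilutions met 200 nM (final) KDM5BΔAP for 10 min at room temperature before substrate addition. The substrate mix held 12.5 µM H3K4me3 with cofactors 25 µM α-ketoglutarate and 50 µM Fe²⁺. NADH signal gain over 30 min defined activity.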
# SNCA viab count = reduces viability of HEK-293 SNCA reporter cells; AID 1671193; Potency, µM (highest dose often 57.1 µM), for the others: top-dose activity change, negative = cytotoxicity, usual class: cytotoxic; 150,000 compounds, 0.12% hits; HEK-293-SNCA-luc viability, GF-AFC fluorescence, 24 h;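 also: potency is read from the fitted curve at half-maximal effect; 0% = DMSO-treated cells and -100% = medium-only wells without cells; nearly all actives have a fitted effect of over 30% in size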
#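 HEK-293-SNCA-luc cells (1500/well) plated 24 h, then exposed 24 h to a dilution series; GF-AFC added 30 min at 37C, fluorescence 405/540 nm; normalised to medium-only and DMSO wells, Hill fit.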
# IP6K1 inhibitor = blocks human inositol hexakisphosphate kinase 1; Q92551; IP6K1 kinase, ADP-Glo luminescence, 2 h; stronger effect = lower value; activity change, % (series mostly up to about 58 µM); 140,000 compounds, 0.81% hits; AID 1645851; in the data active = activity change below about -25%; also: % is scaled to controls: 0 for no effect and ±100 for the full control effect
#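 ADP-Glo luminescence measures ADP made by human IP6K1 during a 2 h RT reaction with ATP/IP6 (mix at 1.3 mM/130 uM); top library doses 57.5 and 19.1 uM final.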
# SNCA expr inhib = inhibitors of alpha-synuclein (SNCA) gene expression | HEK-293 SNCA-luciferase knock-in, luminescence, 24 h | Potency, µM (doses to about 57.2 µM), without a hit: top-dose activity change, negative = inhibition, most hits filed as inhibitors | 140,000 compounds, 0.17% hits | AID 1671194;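 also: potency is read from the fitted curve at half-maximal effect; plate controls were DMSO cells for no effect and cell-free wells for full effect; nearly all actives have a fitted effect of over 45% in size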
# * marks the source's active call; other numbers are inactive results; i = inactive; ? = inconclusive; · = no result given; [ ] = another dose, or the depositor's remark. Unless noted, calls follow the shape of the dose curve; as a rule, active = well fitted curve in the direction sought with a large enough effect; inconclusive = small, poorly fitted or top-dose-only effect, or another doubt; inactive = no such curve, though single readings can be large; an effect the other way counts as inactive or inconclusive.
SMILES,KDM5B inh,SNCA viab count,IP6K1 inhibitor,SNCA expr inhib
COc1ccc(NC(=O)Cn2c(N(C)Cc3ccccc3)nc(C)cc2=O)cc1OC,i,-13.7%,5.2,?
O=C(NCCn1ccn2nc(-c3ccc(F)cc3)cc2c1=O)c1ccc(F)cc1,?,4.6%,4.1,2.8%
Cc1ccc(-n2ncc3c(N4CCCCCC4)ncnc32)cc1,?,-0.8%,-3.6,2.24µM*
O=C(CCC[C@H]1NC[C@@H]2C[C@H]1CN(Cc1ccccc1)C2)NCCc1cccnc1,?,2.9%,-24.2,2.0%
COc1nccnc1NC1CCN(C(=O)Cc2cccs2)CC1,31.6µM*,4.4%,-4.8,-25.2%
Cc1cccc(CN2CCNc3cnc(-c4ccccc4)cc3C2)c1,35.5µM*,-7.9%[87.6 µM],-18.7,-22.2%[87.6 µM]
Cc1ccc(-c2nnc3ccc(NC4CCCCC4)nn23)nc1,?,-0.5%[87.6 µM],-7.7,-15.3%[87.6 µM]
COc1ccc(-c2ccnc(-c3nnc(C)n3Cc3ccccc3)c2)cc1OC,35.5µM*,-15.5%[87.6 µM],-6.4,31.8%[87.6 µM]
Cc1nn(CC(=O)Nc2ccccc2C(F)(F)F)c2ccccc12,i,·,·,·
COc1ccc(NC(=O)Nc2nnc(N(CC(C)C)CC(C)C)s2)c(OC)c1,i,?,1.0,?
COc1ccc(-c2nc(SCC(=O)Nc3cccc(C(F)(F)F)c3)n[nH]2)cc1,i,·,·,·
O=C(CCNc1c(-c2cccc(F)c2)nc2cnccn12)NCC1CCCO1 (configuration not stated),28.2µM*,?,3.2,0.4%
Cc1nn2c(c1-c1ccccc1Oc1ccccc1)N(Cc1ccccc1O)CCC2,28.2µM*,?,15.2,2µM*
CS(=O)(=O)N[C@H]1C[C@H]2C(=O)Nc3ccc(-c4cccs4)cc3C(=O)N2C1,39.8µM*,-10.5%[87.6 µM],-12.6,17.5%[87.6 µM]
Cn1nc2n(c1=O)CCC(NS(=O)(=O)c1ccc3c(c1)OCCO3)CC2 (configuration not stated),i,2.6%,-7.3,-22.2%
Cc1ccc(NC(=O)C2CCN(C(=O)c3ncn4c3COC(c3ccccc3)C4)CC2)cc1 (configuration not stated),i,6.0%,0.0,70.9%
COC(=O)[C@@H]1Cc2c([nH]c3ccccc23)[C@H]2C[C@@H](NCCO)C[C@@H](c3ccccc3F)N21,28.2µM*,?,-6.7,?
O=C(Nc1cccc(F)c1)N1Cc2[nH]cnc2C[C@H]1c1nc(-c2ccccc2)no1,28.2µM*,-26.3%[87.6 µM],-0.8,78.8%[87.6 µM]
COc1ccc(-c2[nH]ncc2CNC(=O)C2NCCc3[nH]cnc32)cc1 (configuration not stated),?,-18.9%,15.7,-29.6%
COc1ccc(-c2noc(C(=O)O)c2[C@@H](C)NC(=O)c2cccn2C)cc1,39.8µM*,0.5%[87.6 µM],-6.8,12.5%[87.6 µM]
CN(C)c1cccc(C(=O)NC2CCN(c3cc(-c4ccc(Cl)cc4)[nH]n3)CC2)c1,31.6µM*,-4.7%,15.6,177.5%
COC(=O)CNC(=O)c1cc(C(C)(C)C)nc2c1cnn2C,89.1µM*,-1.8%,-0.8,9.5%
CN(C)c1ccc(-c2ccnc(N[C@H]3CO[C@H]4[C@@H]3OC[C@H]4OC(=O)NC3CCCCC3)n2)cc1,31.6µM*,-2.4%,-5.2,3.7%
O=C(c1cc(-c2cccnc2)c2nncn2n1)N1CCOCC1,89.1µM*,-0.4%,1.3,6.2%
c1csc(CN2Cc3[nH]cnc3C[C@H]2c2nc(-c3ccncc3)no2)c1,28.2µM*,6.4%[87.6 µM],6.8,95.4%[87.6 µM]
SMILES,KDM5B inh,SNCA viab count,IP6K1 inhibitor,SNCA expr inhib
COCc1nc2nc(-c3ccccc3)c(-c3cccc([S+](C)(=O)[O-])c3)cc2n1C,?,4.5%[87.6 µM],8.6,48.0%[87.6 µM]
COCCn1c(=O)c(C(=O)NCC(=O)OC)nc2cccnc21,·,2.0%[87.6 µM],7.5,-13.5%[87.6 µM]
CC(C)c1noc(-c2cn(C3CCN(C(=O)c4cc(F)ccc4F)CC3)nn2)n1,i,14.7%,1.1,0.4%
COc1cc(C(=O)NC2CCN(c3cc(-c4cccs4)[nH]n3)C2)cc(OC)c1OC (configuration not stated),?,-11.5%,-10.4,4.8%
N#Cc1ccc(F)c(CSc2ccccn2)c1,i,·,·,·
Nc1ccc(C(=O)O)c([N+](=O)[O-])c1,i,·,·,·
O=c1c2nc(N3CCC(c4ccccc4)CC3)ccc2ncn1-c1cccnc1,35.5µM*,-2.9%[87.6 µM],8.9,9.4%[87.6 µM]
c1ccc(CCN2CCNc3cc(-c4cn[nH]c4)ncc3C2)cc1,?,?,-11.7,13.1%[87.6 µM]
O=c1c2nc(-c3ccc(F)cc3)ccc2ncn1Cc1ccccn1,31.6µM*,-10.6%[87.6 µM],1.6,-19.1%[87.6 µM]
c1cc(N2CCCCC2)ccc1-c1n[nH]c(C2CCOC2)n1 (configuration not stated),22.4µM*,-10.3%,1.9,-39.6%
O=[S+]([O-])(c1cccnc1)c1nnn2c1nc(N1CCOCC1)c1ccccc12,i,2.3%,1.9,13.4%
C=CCN(Cc1nc(-c2ccccc2)no1)C(=O)c1ccoc1C,i,·,·,·
O=C(N[C@H]1CO[C@H]2[C@@H]1OC[C@@H]2Nc1nccc(-c2cccc(F)c2)n1)c1cccs1,35.5µM*,4.2%[87.6 µM],-13.5,12.4%[87.6 µM]
CCCCNC(=O)Cc1csc2nc(C)c(-c3cc(C)n(-c4cc(Cl)ccc4C)n3)c(=O)n12,25.1µM*,5.9%,-3.6,5.1%
CN(C)C(=O)c1nc(-c2ccccc2)c2ccccn12,i,4.6%[87.6 µM],21.2,36.0%[87.6 µM]
COCCNc1ncccc1-c1cc(-c2ccccc2)nc2c(C)noc12,31.6µM*,5.1%[87.6 µM],-7.0,-17.8%[87.6 µM]
Cc1ccc(-c2noc(CNC(=O)c3ccc(C(C)(C)C)cc3)n2)cc1,i,5.9%,-19.0,57.9%
Oc1ccccc1CN1CCNc2cc(-c3ccccc3)ncc2C1,?,?,-9.3,26.9%[87.6 µM]
COc1cc(-c2ccnc3nc(C4CCC4)nn23)cc(OC)c1OC,22.4µM*,0.0%,-5.8,5.3%
O=C(Nc1sc2c(c1C(=O)NCc1ccccc1)CCCC2)c1cc(=O)c2ccccc2o1,i,?,26.1,54.5%
CC1CCCC[C@H]2C(=O)C=C[C@H](O)[C@@H]2CC(=O)O1 (some centres not stated),·,9.47µM*,-1.9,·
CCOc1ccc(CC(=O)N2CCC[C@H]2c2nc(-c3ccccc3Cl)no2)cc1OCC,i,0.1%,-5.2,-0.3%
Cc1nn2c(c1-c1ccccc1OCc1ccccc1)N(Cc1ccc(C(=O)O)s1)CCC2,?,?,21.3,11.2µM*
COc1cccc(C(=O)COC(=O)c2ccc3c(c2)OCO3)c1,i,·,·,·
